# Reference: the supplement of paper PMC3334620
# In all, about 33,000 sequences were measured (“E-score (-0.5 to 0.5)”: median about -0.012, highest 2% from about 0.27 on). Many of the other results were omitted from the sample, so the highest values are more common in it than they were.
# Biological target: T1, Vhr1 (UniProt P40522)
# T1 sequence: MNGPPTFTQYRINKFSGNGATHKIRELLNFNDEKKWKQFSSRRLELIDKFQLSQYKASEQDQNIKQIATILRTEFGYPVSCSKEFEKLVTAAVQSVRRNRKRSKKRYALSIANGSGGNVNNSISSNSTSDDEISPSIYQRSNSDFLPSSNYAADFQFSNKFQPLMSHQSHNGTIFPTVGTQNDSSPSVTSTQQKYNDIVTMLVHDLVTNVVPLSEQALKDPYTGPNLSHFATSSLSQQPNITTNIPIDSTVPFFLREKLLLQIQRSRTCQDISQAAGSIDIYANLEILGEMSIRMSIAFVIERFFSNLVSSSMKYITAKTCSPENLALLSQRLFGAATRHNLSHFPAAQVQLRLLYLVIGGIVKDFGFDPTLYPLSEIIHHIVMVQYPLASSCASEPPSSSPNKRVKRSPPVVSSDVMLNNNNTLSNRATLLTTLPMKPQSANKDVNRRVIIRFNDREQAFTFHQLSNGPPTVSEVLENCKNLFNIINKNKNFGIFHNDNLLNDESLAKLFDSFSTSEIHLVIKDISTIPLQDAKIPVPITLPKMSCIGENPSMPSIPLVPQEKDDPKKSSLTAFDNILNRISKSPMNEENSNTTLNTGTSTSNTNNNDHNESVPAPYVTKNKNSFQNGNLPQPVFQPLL
# Experiment: PBM E-score (8-mer binding enrichment) (E-score (-0.5 to 0.5)); higher = stronger / more preferred TF binding
# Conditions: protein concentration: 200 nM; construct: GST-full length
# How it was run: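 E-scores (a modified Wilcoxon-Mann-Whitney statistic) were assigned by the Universal PBM Analysis Suite to every ungapped eight-base word pooled with its reverse complement. The input came from universal all-10-mer Agilent arrays made double-stranded by primer extension and probed with GST-tagged yeast transcription factors at about 100-200 nM. Fluorescent anti-GST detected bound protein, and masliner normalised the scans.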
row,Sequence,PBM E-score
1,CTCCGGAC,0.0766
2,CTCACATA,0.186
3,CGCGGGCC,0.187
4,ATAGTCAG,0.333
5,CTCACACA,0.299
6,GGACTATA,0.0737
7,ATCCCCGC,0.129
8,CTGATTCA,0.341
9,ACTCATAG,0.264
10,ATATACTA,0.257
11,GTAGCTTA,0.00186
12,CTAGGTTC,-0.0959
13,ATTGTTTC,0.217
14,ATGATTCC,0.445
15,GACAGACA,0.294
16,CAGTCACA,0.348
17,ATTAGTCC,0.122
18,CGGACTTA,-0.189
19,TAGTCGGA,0.203
20,GTGATTTA,0.321
21,TAGAGGGA,-0.0999
22,GATGTATA,0.242

row,Sequence,PBM E-score
1,GGCTGCCA,0.181
2,ACTCTCAT,0.027
3,ATGCATGG,0.28
4,CAGAGTGA,0.0508
5,ATATATAT,0.324
6,CCCCACTC,0.128
7,AGTTCTAG,-0.127
8,ATCTTGGA,0.0371
9,CATAGAAA,0.102
10,AACTACAC,0.0739
11,ATACTCAA,0.178
12,AGCACCAG,-0.0111
13,AACGAGTT,-0.117
14,ATGAAACC,0.137
15,CATGTATA,0.28
16,GGTACTCA,0.281
17,GGCTATGA,0.0249
18,GGGTCAGA,-0.0746
19,GATATACA,0.113
20,CCCACCCA,0.263
21,CCGCAGTC,0.274
22,ACGCGATG,0.148

row,Sequence,PBM E-score
1,ATGGAATA,0.117
2,AATCACCT,0.312
3,ATCCCCAC,0.122
4,CATGATAA,0.108
5,CTGACTAC,0.361
6,CCCCACCC,0.36
7,TAATCAGA,0.146
8,AGTCAGTC,0.214
9,CTGTGTTA,0.169
10,AATACCTC,0.0406
11,TGCTCAAA,-0.193
12,CACTCACG,0.238
13,GTGCGAAC,-0.037
14,ACCCATGC,0.273
15,ACACATAG,0.102
16,GTTTGAAA,-0.0935
17,GCACTTGA,-0.145
18,ATACATAG,0.108
19,AACTCCTA,0.017
20,TAGTAATA,0.191
21,TATGGGCA,0.131
22,CGGTTCAA,0.0706

row,Sequence,PBM E-score
1,CGCGCGCC,0.228
2,CAACAATG,0.168
3,CCGTCATA,0.139
4,GCACTGAC,0.0316
5,AATGACTC,0.463
6,GCTCATGA,0.16
7,GCAGTCCC,0.106
8,AGACTCTC,0.0937
9,AGCCATTG,0.172
10,AATCAGTG,0.0903
11,ACTGGGGA,-0.0871
12,AGTTTGAT,0.0522
13,AATCAGGG,0.133
14,ATGAGCCA,0.271
15,GCTTAGAA,-0.117
16,CATTAGCA,-0.152
17,CGAGTCCC,0.186
18,ATGGTCGA,-0.0168
19,CACACAGA,0.263
20,AAGTCACT,0.209
